Sampled rows, rich in hits. Any-hit rate of the full collection: about 2.7%.
HepG2 tox: HepG2 cytotoxicity, counter-screen for TGF-b inhibitors; Potency, µM (doses to about 46.1 µM), for the others: at the highest dose activity change, negative = cytotoxicity, hits mostly cytotoxic; hit rate 0.76% among 410,000; HepG2 CAGA-GFP viability, ATP luminescence, 18 h
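CellTiter-Glo luminescence gave cytotoxicity after 18 hours at 37 degrees C. The cells were HepG2 CAGA-GFP in 1% FBS DMEM, stimulated with 500 pg/mL TGF-beta after compound addition. %Activity was normalised to no-cell wells (complete cell-killing) and DMSO (no toxicity), and curves were fitted and classified.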
ATXN viability: reduces viability in counter-screen for ATXN expression inhibitors. S2 cells (HEK-293 line with an ATXN2-luciferase reporter) viability, CellTiter-Fluor protease fluorescence, 24 h. Potency, µM (titrated, usually from 56.7 µM), most hits filed as cytotoxic. hit rate 0.49% among 400,000. AID 651635; further: nearly all actives have a fitted effect of over 40% in size
ATXN2 expr inh: ATXN2 expression inhibition. HEK-293 ATXN2-luciferase reporter, luminescence, 24 h. Potency, µM (highest dose often 57 µM), for inactives: at the highest dose activity change, negative = inhibition, hits mostly inhibitors. hit rate 0.72% among 360,000. AID 1745845; further: on the % scale 0 is the no-effect control and ±100 the full control effect; nearly all actives have a fitted effect of over 55% in size
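ATXN2-luciferase reporter cells (luciferase flanked by upstream and downstream ATXN2 gene portions) were treated 24 h at 37 °C with compounds at up to 57 uM. SteadyGlo luminescence gave expression; GF-AFC fluorescence gave viability.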
TGFb SMAD3 inh: TGF-b pathway inhibition | hit rate 1.2% among 410,000 | HepG2 CAGA-GFP TGF-b/SMAD3 reporter, GFP fluorescence, 18 h; TGF-beta stimulated, 500 pg/mL final | Potency, µM (doses to about 46.1 µM), for inactives: at the top dose activity, negative = inhibition, usual class: inhibitors; further: on the % scale 0 is the no-effect control and ±100 the full control effect; nearly all actives have a fitted effect of over 65% in size
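Inhibition was scored as loss of TGF-beta-induced (500 pg/mL final, 18 hours, 37 degrees C) GFP in HEPG2 cells carrying a CAGA-GFP reporter, in DMEM with 1% FBS. Well GFP was summed per cell; Activity was normalised to unstimulated and stimulated DMSO wells, then concentration-response fitting.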
12-LOX inh: inhibitors of human 12S-lipoxygenase ALOX12; AID 1671190; Potency, µM (series often up to 108 µM), for inactives: at the top dose activity change, negative = inhibition, usual class: inhibitors; purified 12hLO, xylenol orange hydroperoxide absorbance; hit rate 1.1% among 580,000; P18054; further: on the % scale 0 is the no-effect control and ±100 the full control effect
Target sequence (P18054 whole entry, looked up): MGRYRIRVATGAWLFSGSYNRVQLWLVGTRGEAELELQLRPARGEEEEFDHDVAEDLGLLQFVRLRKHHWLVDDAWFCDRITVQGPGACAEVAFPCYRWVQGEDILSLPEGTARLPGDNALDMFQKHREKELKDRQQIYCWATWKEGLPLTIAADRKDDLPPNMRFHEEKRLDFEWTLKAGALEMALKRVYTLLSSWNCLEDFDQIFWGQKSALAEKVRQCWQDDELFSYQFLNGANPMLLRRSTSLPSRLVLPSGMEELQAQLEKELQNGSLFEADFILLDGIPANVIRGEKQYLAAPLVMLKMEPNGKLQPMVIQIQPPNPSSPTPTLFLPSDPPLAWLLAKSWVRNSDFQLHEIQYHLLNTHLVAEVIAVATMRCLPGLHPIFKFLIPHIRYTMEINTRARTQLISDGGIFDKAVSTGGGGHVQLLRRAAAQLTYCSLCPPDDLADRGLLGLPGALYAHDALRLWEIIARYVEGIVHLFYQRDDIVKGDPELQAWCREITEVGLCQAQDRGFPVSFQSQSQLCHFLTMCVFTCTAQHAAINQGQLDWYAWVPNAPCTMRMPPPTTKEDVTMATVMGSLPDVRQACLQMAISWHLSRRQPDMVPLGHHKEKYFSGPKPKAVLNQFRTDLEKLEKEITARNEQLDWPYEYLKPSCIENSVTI
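Hydroperoxide product was detected by ferrous iron/xylenol orange as the 573 to 405 nm absorbance ratio. Arachidonic acid at 40 uM (final) was turned over for 30 min at room temperature by 150 nM human 12hLO, pH 7.0 Hepes buffer, after 15 min compound preincubation.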
The depositor's hits bear a star; i = inactive; ? = inconclusive; / = no result shown; [ ] = dose if it differs, or a comment. The call rests on the fitted dose curve; in most records, active means well fitted curve in the direction sought with a large enough effect; inconclusive means small, poorly fitted or top-dose-only effect, or another doubt; inactive means no such curve, though single readings can be large; an effect the other way counts as inactive or inconclusive. Potency means the concentration at half of the fitted maximal effect.

SMILES	HepG2 tox	ATXN viability	ATXN2 expr inh	TGFb SMAD3 inh	12-LOX inh
N#C/C(=C(/O)COC(=O)CSc1ccc(Cl)cc1)c1nc2ccccc2[nH]1	-14%	14µM*	28µM*	17%	-14%
N#CC(=C(O)c1ccc(Cl)cc1Cl)c1nc2cc(Cl)ccc2c(=O)[nH]1	/	/	?	/	22µM*
CCc1ccccc1CN1CCCC12Cc1ccccc1CNC2=O (centres undefined)	/	/	/	/	9%[6.33 µM]
CCN(CC)S(=O)(=O)c1cc(NC(=O)C2CCN(c3ncnc4sc(C)c(C)c34)CC2)ccc1Cl	-17%	?	11µM*	?	1%
COc1ccc2cnn(CC(=O)NC3CCCc4c3[nH]c3ccccc43)c(=O)c2c1OC (centres undefined)	/	/	/	/	40µM*
CCOC(=O)C1CCN(Cc2cccc(Oc3ccc(Cl)cc3)c2)CC1	2%	i	-13%	19%	1.4µM*
N#CC(C(=O)/C=C/c1ccccc1)c1ccc(C(F)(F)F)cn1 (centres undefined)	/	/	/	/	39%
Cn1cnnc1-c1ccc(NS(=O)(=O)c2ccc3c(c2)CCC3)cc1	/	/	/	/	28µM*
COc1ccc2[nH]c(-c3ccc(C)cc3)cc(=O)c2c1	-9%	i	18µM*	1%	/
CCC(C)Cc1nccc(C2(c3ccccc3Cl)CCNCC2)n1 (centres undefined)	/	/	/	/	-10%
COc1ccc(C(=C(Cl)Cl)c2ccc(OC)cc2)cc1	/	/	/	/	-7%
CN(C)CCNC(=O)c1ccc2c(c1)N(Cc1c(F)cccc1Cl)C(=O)c1ccccc1S2	-67%	i	22µM*	?	?
Fc1ccc(-c2nc3ccc(Br)cn3c2Cc2ccccc2C(F)(F)F)cc1	-32%	i	23%	?	18µM*
COc1ccc(-c2c(C)oc3c(C)c(OCCN4CCC(C(N)=O)CC4)ccc3c2=O)cc1	/	/	/	/	-39%
CCc1cc2c(=O)[nH]c(-c3ccccn3)nc2s1	-31%	5.6µM*	?	5µM*	4%
Nc1ncnc(Sc2ncccn2)c1[N+](=O)[O-]	11µM*	24µM*	?	10µM*	-17%
COc1ccc(-c2nc3cc(NC(=O)COc4cccc(C)c4)ccc3o2)cc1	/	/	/	/	-8%
CS(=O)(=O)N1Cc2ccccc2CC2(CCCCN2Cc2cccnc2)C1 (centres undefined)	/	/	/	/	-6%[6.33 µM]
O=C(CCS(=O)(=O)c1nc(-c2cccs2)cc(C(F)(F)F)n1)Nc1cc(Br)ccc1O	6.3µM*	/	/	2.5µM*	3%
Cc1nn(C)cc1CN(C)C(=O)Cn1nc(C(F)(F)F)c(Cl)c1C	/	/	/	/	13%
COc1cccc(NC(=O)Nc2nc(-c3ccc(OC)c(OC)c3)cs2)c1	16µM*	8.9µM*	3.2µM*	11µM*	-18%
CCOc1cc(CNCCCN2CCOCC2)cc(Cl)c1OCC(=O)NC(C)(C)C	-7%	?	-16%	6%	2%
S=c1[nH]nc(-c2ccccn2)n1/N=C/c1ccc(Cl)cc1	7%	i	-9%	3%	28µM*
CC1(C)CC(=O)C=C(C#CC2(O)CCCCC2)C1	10µM*	16µM*	?	?	-10%
O=C(CC12CC3CC(CC(C3)C1)C2)NC(=S)NCc1ccccc1	-1%	i	9%	11%	28µM*
SMILES	HepG2 tox	ATXN viability	ATXN2 expr inh	TGFb SMAD3 inh	12-LOX inh
Fc1ccccc1-c1nnc(SCc2cccc3ccccc23)n1C1CC1	/	/	/	/	0%
CCC(C)OC(=O)COc1ccc2c(=O)c(-c3ccccc3Cl)coc2c1 (centres undefined)	/	/	/	/	37%
c1ccc2cc(CN3CCN(Cc4c[nH]c5ccccc45)CC3)ccc2c1	/	/	/	/	1.8µM*
Cc1c(O)ccc(-c2n[nH]c(C(=O)O)c2-c2nc3ccccc3s2)c1O	1%	i	14%	-13%	35µM*
O=C(O)CC1C(=O)NCCN1CCc1ccccc1 (centres undefined)	/	/	/	/	-4%
COc1ccc(C(=O)N2CCc3ccc(C(=O)NCc4ccccc4OC)cc32)cc1	/	/	/	/	3%
Cc1ccc2nc(C)cc(C(=O)N(C)C3CCS(=O)(=O)C3)c2c1 (centres undefined)	/	/	/	/	10%
CC1CCC(NC(=O)c2nnn3c2COC(c2ccc(F)cc2)C3)CC1 (centres undefined)	/	/	/	/	26%
CC1=C(C(=O)Nc2ccccc2)C(c2ccc(C(C)(C)C)cc2)NC(=S)N1 (centres undefined)	/	/	/	/	40µM*
CCN(CC)S(=O)(=O)c1cc([N+](=O)[O-])ccc1NNC(=O)Nc1ccc(Cl)c(Cl)c1	-3%	/	?	7.1µM*	?
O=C1CO[C@H]2CCN(Cc3cccs3)CC[C@@H]2N1Cc1c[nH]c2ccccc12	/	/	/	/	-3%[176 µM]
O=c1[nH]c(/C=C\c2cccs2)nc(O)c1[N+](=O)[O-]	-3%	?	-20%	-25%	22µM*
C#Cc1cccc(Nc2nc(NCc3ccccc3OC)nc3ccsc23)c1	-54%	20µM*	20µM*	11µM*	?
CCOc1ccc(S(=O)(=O)Nc2ccc(O)c(Sc3ncn[nH]3)c2)cc1	4%	i	11%	-12%	-6%
COc1ccc(Cl)cc1C(=O)N1CCC2(CC1)N(c1ccccc1)C(=O)CS2(=O)=O	/	/	/	/	20%
Cc1cc(OCC(=O)Nc2sc3c(c2C(=O)N2CCOCC2)CCCC3)ccc1Cl	/	/	/	/	-3%
CN1CCN(CC(O)COC(c2ccc(Cl)cc2)c2ccc(Cl)cc2)CC1 (centres undefined)	10µM*	i	/	?	?
CC(NCc1cc(Br)ccc1OCC(=O)NCc1ccccc1)c1ccccc1 (centres undefined)	-89%	?	-27%	13µM*	?
COCCNc1oc(-c2ccc(S(=O)(=O)N3CCC(C)CC3)cc2)nc1C#N	/	/	/	/	3%
CC(NC(=S)NC(=O)c1cccs1)c1ccccc1 (centres undefined)	-6%	i	21%	0%	25µM*
COc1cc(CNCCN2CCOCC2)ccc1OCc1ccc(Cl)cc1	-33%	i	5%	37%	?
COc1cccc(CN2CCCCCNC(=O)CC2c2ccccc2)c1 (centres undefined)	/	/	/	/	17%

From PubChem
